PubChem BioAssay AID1240 (Sanford-Burnham Center for Chemical Genomics, 2008)
Among all 50,000 compounds or so, about 800 (1.6%) showed an effect of 50% or more. Shown is part of a subset that was picked to be rich in strong results.

What follows are compounds tested against Bcl-2-like protein 10 (Homo sapiens) (UniProt Q9HD36) (assay: Phenotype converters, Bcl-B/TR3 peptide binding displacement, primary biochemical FP (AID 1240;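 note: 0% = Bcl-B with tracer peptide and DMSO and 100% = tracer peptide lacking Bcl-B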)). Details: GST-Bcl-B / FITC-TR3 peptide fluorescence polarization; stronger effect = higher value; compound at 3.75 mg/L.
Chain of Bcl-2-like protein 10 (Homo sapiens) (Q9HD36 whole entry, looked up): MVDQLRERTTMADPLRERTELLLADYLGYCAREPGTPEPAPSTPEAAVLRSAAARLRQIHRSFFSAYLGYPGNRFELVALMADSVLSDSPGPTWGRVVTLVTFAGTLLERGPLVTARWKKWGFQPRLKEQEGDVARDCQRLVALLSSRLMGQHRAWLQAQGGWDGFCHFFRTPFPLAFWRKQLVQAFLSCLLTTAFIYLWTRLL
Cc1ccc2c(c1)C1C=CCC1C(c1ccc([N+](=O)[O-])cc1)N2 (centres undefined) was tested, and the displacement was 12.2%.
COc1ccccc1OCCNC(=O)c1ccc(Br)cc1 gave a displacement of -19.3%.
With Cc1c(Cl)cccc1N=Cc1ccc[nH]1 the displacement was 11.3%.
For N#Cc1c(/N=C/c2cc([N+](=O)[O-])c(N3CCOCC3)cc2N2CCOCC2)sc2c1CCCC2, the displacement was 14.5%.
Cc1c(NC(=O)c2ccc(-c3cccc([N+](=O)[O-])c3)o2)cccc1-c1nc2ccccc2s1 was tested, and the displacement was 3.7%.
In the case of Cc1cc(Nc2ccccc2)nn1C(=O)c1ccc(Cl)cc1, the displacement is reported as -10.9%.
Work on COc1ccc(OCC(=O)Nc2ccc(OC)c(OC)c2)cc1 yielded a displacement of -4.2%.
Compound CC(C)C1=NN2C(=N)/C(=C/c3ccc(-c4cccc(C(=O)O)c4)o3)C(=O)N=C2S1 has a displacement of -26.4%.
For Cc1c(C(=O)O)cccc1-n1c(C)ccc1C, the displacement was 85.4%.
COc1ccc(N=Cc2c(O)n(-c3ccccc3OC)c(=O)[nH]c2=O)cc1 was tested, and the displacement was 9.4%.
With Cc1ccc(S(=O)(=O)Oc2ccc(/C=C3/SC(=S)N(C)C3=O)cc2)cc1 the displacement was -3.3%.
Work on CC(=O)NC1=NC(=O)/C(=C\c2ccc3c(c2)OCO3)S1 yielded a displacement of 130%.
In the case of Fc1cc(F)c(F)c(SCCc2ccncc2)c1F, the displacement is reported as 5.9%.
Work on O=C(Oc1ccc2ccccc2c1)c1cc([N+](=O)[O-])ccc1Cl yielded a displacement of -0.9%.
Compound O=c1oc(-c2ccco2)nc2ccccc12 has a displacement of 15.9%.
Compound COC(=O)c1ccc(C(=O)OC)c(NC(=O)COc2ccccc2Cl)c1 has a displacement of 73.8%.
COc1cc(C(=O)Oc2ccc(Cl)cc2C)cc(OC)c1OC was tested, and the displacement was 2.1%.
Work on N#C/C(=C\N1CCOCC1)c1ccccc1 yielded a displacement of -0.9%.
In the case of COc1ccc(N2C(=O)C3C4C=CC(C5CC45)C3C2=O)c([N+](=O)[O-])c1 (centres undefined), the displacement is reported as 12.7%.
In the case of CCOc1cc(C2C(C(=O)OC)=C(C)NC(C)=C2C(=O)OC)ccc1O, the displacement is reported as 0.1%.
O=C1NN(c2ccc(Cl)cc2)C(=O)/C1=C\c1ccc(-c2ccc(Cl)c(C(=O)O)c2)o1 gave a displacement of 22.1%.
O=C(/C=C/c1ccc(-c2ccccc2)o1)c1ccc(F)cc1 gave a displacement of 54.3%.
Work on O=C1CC(c2ccccc2)CC(O)=C1C=Nc1ccc(Br)cc1 (centres undefined) yielded a displacement of -3.8%.
COC(=O)COc1ccc2c(=O)c(Oc3ccc(C(C)(C)C)cc3)coc2c1 gave a displacement of 8%.
O=C(NCC1CCCO1)c1ccc(C2SCC(=O)N2Cc2ccccc2)cc1 (centres undefined) showed a displacement of -12.3%.
With CC(c1ccccc1)N1C(=O)C(=Cc2c(NCC3CCCO3)nc3ccccn3c2=O)SC1=S (centres undefined) the displacement was -14.7%.
In the case of CC(C)N(Cc1ccccc1)S(=O)(=O)c1ccc(F)cc1, the displacement is reported as 12.3%.
Cc1ccc(OCC(=O)NC(C)c2ccccc2)cc1C (centres undefined) showed a displacement of 89.2%.
Compound NC(=O)c1cccc(N=Cc2c(O)ccc3ccccc23)c1 has a displacement of -0.3%.
COc1cc(NC(=O)CCCOc2ccc(Cl)cc2Cl)c(OC)cc1Cl showed a displacement of 0.2%.
O=C1/C(=C\c2cccc(C(F)(F)F)c2)SC(=S)N1Cc1ccccc1 showed a displacement of 11%.
With COc1cccc(-n2c(O)c(C(c3ccccn3)c3c(O)n(-c4cccc(OC)c4)c(=O)[nH]c3=O)c(=O)[nH]c2=O)c1 the displacement was 67.7%.
O=C1C(=Cc2ccc(-c3ccccc3[N+](=O)[O-])o2)C(=O)c2ccccc21 gave a displacement of -3.3%.
For CSc1ccc(/C=N/NC(=O)c2cc(C)[nH]n2)cc1, the displacement was 3.8%.
